Values without a mark were called inactive. For part of these data: Potency and affinity values are given separately. Active and inactive are the calls of the source. Unless noted, the rule behind the calls is not given here.

From PubChem BioAssay come the findings set out here.

A short description of assay [1]: antimalarial activity against Dd2 strain (AID 2302;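 active = growth inhibition above 50% at the single 2 µM test dose, taken to imply half-maximal potency below 2 µM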;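 note: 0% = DMSO untreated growth and 100% = chloroquine plus artemisinin killed control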). To be noted: P. falciparum Dd2 in RBCs, LDH growth readout, 72 h; at 2 µM; hits give high values.
The nature of assay [2]: human hepatoma cell viability loss – ATP luminescence, cytotoxicity control for P. falciparum antimalarial project, primary screen (AID 2303;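 active = inhibition above 50%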;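 note: 0% = DMSO wells and 100% = digitonin-killed cells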). To be noted: HepG2 viability, 24-48 h, at 10 µM, hits give high values.
Assay [3] has as its target L-lactate dehydrogenase (Plasmodium falciparum (isolate CDC / Honduras)) (UniProt Q27743). The assay can be described thus: PfLDH activity inhibition – cell lysate, 3D7 strain, counter-screen for P. falciparum growth inhibition project (AID 2304).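 Note: 0% = vehicle and 100% = reference inhibitor.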 Conditions: P. falciparum 3D7 crude extract, LDH APAD/NBT absorbance; at 2 µM; hits give high values.
Assay [4] can be described thus: inhibition of 3D7 malaria parasite growth – strain 3D7 (AID 2306).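 Note: 0% = DMSO wells and 100% = chloroquine plus artemisinin control wells.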 To be noted: P. falciparum 3D7 erythrocytic growth, LDH absorbance, 72 h; at 2 µM; hits give high values.
For assay [5], the target named is Calcium-dependent protein kinase 1 (Plasmodium falciparum (isolate 3D7)) (UniProt P62344). The experiment in a line: PfCDPK1 kinase inhibitors, biochemical, TCAMS library (AID 1159585; cut-off not given, nearly all actives have IC50 up to about 0.98 µM;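 note: inhibitors leave more ATP so luminescence rises with inhibition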). Conditions: recombinant PfCDPK1, Kinase-Glo ATP depletion luminescence. A general note: In Kinase-Glo more light means more ATP remaining.
Assay [6] concerns the target Plasmodium falciparum protein kinase 6 (PK6, PF3D7_1337100) (UniProt Q8IDW1). The assay can be described thus: PfPK6 kinase inhibitors, biochemical, TCAMS library (AID 1159586). Conditions: recombinant PfPK6, Kinase-Glo ATP depletion luminescence.
For assay [7], the target named is Protein kinase 7 (PK7), Plasmodium falciparum 3D7 (PF3D7_0213400) (UniProt Q7YTF7). The experiment in a line: inhibition of Plasmodium PK7 catalytic activity – biochemical, TCAMS antimalarial set, Kinase-Glo luminescence (AID 1159587). Conditions: recombinant PfPK7, Kinase-Glo ATP depletion luminescence.
In assay [8] the target is Calcium-dependent protein kinase 4 (Plasmodium falciparum (isolate 3D7)) (UniProt Q8IBS5). The assay can be described thus: PfCDPK4 kinase inhibitors, biochemical, TCAMS library (AID 1159588; cut-off not given, nearly all actives have IC50 up to about 0.91 µM). To be noted: recombinant PfCDPK4, Kinase-Glo ATP depletion luminescence.
Sequence of Calcium-dependent protein kinase 4 (Plasmodium falciparum (isolate 3D7)) (Q8IBS5 whole entry, looked up): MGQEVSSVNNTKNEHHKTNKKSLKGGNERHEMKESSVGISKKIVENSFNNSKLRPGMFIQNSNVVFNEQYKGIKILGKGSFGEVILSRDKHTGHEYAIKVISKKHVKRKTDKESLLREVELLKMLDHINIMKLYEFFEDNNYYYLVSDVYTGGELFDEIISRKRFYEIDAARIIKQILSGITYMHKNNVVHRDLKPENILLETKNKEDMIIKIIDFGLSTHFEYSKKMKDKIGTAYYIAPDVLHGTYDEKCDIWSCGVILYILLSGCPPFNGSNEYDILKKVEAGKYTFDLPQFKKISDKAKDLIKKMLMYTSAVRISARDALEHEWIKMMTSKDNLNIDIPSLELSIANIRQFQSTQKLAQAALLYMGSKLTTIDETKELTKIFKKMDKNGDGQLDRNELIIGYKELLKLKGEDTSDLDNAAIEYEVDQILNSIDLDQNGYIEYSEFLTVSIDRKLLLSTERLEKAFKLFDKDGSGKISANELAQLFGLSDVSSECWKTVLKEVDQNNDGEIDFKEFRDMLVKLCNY

Sequence of Protein kinase 7 (PK7), Plasmodium falciparum 3D7 (PF3D7_0213400) (Q7YTF7 1-343): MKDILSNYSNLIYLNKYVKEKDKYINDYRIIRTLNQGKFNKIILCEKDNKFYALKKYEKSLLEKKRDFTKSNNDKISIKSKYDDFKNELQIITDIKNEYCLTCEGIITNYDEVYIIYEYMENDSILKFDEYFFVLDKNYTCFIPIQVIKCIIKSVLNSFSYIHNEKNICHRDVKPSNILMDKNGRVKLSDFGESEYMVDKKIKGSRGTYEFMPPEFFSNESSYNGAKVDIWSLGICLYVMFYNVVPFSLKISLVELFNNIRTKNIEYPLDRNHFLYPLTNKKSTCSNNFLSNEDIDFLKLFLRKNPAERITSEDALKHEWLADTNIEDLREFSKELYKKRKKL
Sequence of Plasmodium falciparum protein kinase 6 (PK6, PF3D7_1337100) (Q8IDW1 1-305): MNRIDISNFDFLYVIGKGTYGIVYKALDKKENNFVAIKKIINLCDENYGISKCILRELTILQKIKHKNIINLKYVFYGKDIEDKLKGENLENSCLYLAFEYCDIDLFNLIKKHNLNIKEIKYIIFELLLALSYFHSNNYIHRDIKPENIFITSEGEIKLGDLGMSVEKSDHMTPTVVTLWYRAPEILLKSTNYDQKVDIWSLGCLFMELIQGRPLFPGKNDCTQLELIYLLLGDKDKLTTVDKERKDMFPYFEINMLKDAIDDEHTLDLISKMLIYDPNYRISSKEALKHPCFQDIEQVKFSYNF
Sequence of L-lactate dehydrogenase (Plasmodium falciparum (isolate CDC / Honduras)) (Q27743 whole entry, looked up): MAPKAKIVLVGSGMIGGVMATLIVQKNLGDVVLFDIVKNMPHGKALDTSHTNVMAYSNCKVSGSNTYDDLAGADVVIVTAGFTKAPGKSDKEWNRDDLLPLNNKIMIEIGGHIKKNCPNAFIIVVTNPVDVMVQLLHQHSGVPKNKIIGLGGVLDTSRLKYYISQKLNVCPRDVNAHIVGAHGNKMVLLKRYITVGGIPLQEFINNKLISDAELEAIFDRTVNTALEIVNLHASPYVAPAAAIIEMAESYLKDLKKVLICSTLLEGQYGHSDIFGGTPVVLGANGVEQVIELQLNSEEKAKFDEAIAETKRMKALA
Sequence of Calcium-dependent protein kinase 1 (Plasmodium falciparum (isolate 3D7)) (P62344 whole entry, looked up): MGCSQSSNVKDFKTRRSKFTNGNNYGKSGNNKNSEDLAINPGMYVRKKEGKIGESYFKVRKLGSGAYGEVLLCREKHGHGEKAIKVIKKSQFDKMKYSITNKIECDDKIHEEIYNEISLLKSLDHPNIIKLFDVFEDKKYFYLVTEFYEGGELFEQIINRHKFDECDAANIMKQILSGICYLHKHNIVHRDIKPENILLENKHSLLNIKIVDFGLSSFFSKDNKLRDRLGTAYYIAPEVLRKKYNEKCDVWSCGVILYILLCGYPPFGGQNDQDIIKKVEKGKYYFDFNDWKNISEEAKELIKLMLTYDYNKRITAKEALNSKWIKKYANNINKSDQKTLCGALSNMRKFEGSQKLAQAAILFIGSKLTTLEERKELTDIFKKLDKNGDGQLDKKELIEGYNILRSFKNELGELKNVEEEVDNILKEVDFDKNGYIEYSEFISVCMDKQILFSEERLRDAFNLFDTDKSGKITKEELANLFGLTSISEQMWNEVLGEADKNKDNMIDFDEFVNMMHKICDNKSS

Turning to `CN(C)CCN(C)Cc1cccc(-c2cccc(NC(=O)c3cccc(C#N)c3)c2)c1`, the growth inhibition in assay [1] is 10%; in assay [4] it was 92% (active). The inhibition – broadly, the relative decrease from the control value, in per cent – is -4% in assay [2] and -1% in assay [3]. The result in assay [5], in assay [6], in assay [7] and in assay [8] was inactive.

Take `CCCN(CCC)C(=O)c1cc(C(=O)N[C@@H](Cc2ccccc2)[C@H](O)CNC(C)(C)c2cccc(C(F)(F)F)c2)cc(N2CCCCS2(=O)=O)c1`: the figures for the growth inhibition in assay [1] and in assay [4] were 98% (active) and 99% (active), respectively. For the same compound, the results for the inhibition in assay [2] and in assay [3] were 19% and -4%, respectively. The result in assay [5], in assay [6], in assay [7] and in assay [8] was inactive.

As to `CC(=NN=C(N)N)c1ccc2ccc3ccccc3c2c1`, the growth inhibition was 23% in assay [1] and 97% (active) in assay [4]. Further, the figures for the inhibition in assay [2] and in assay [3] were 14% and -7%, respectively. Also, the outcome in assay [5], in assay [6], in assay [7] and in assay [8] was inactive.

Regarding `CC(=O)Nc1cc(C(=O)Nc2cccc(-c3csc(-c4nc5ccccc5[nH]4)c3)c2)ccc1C`, the growth inhibition in assay [1] is 66% (active); in assay [4], 94% (active). For the same compound, the inhibition in assay [2] was 31%; in assay [3], 3%. The result in assay [5], in assay [6], in assay [7] and in assay [8] was inactive.

Take `CCCc1c(Cl)cc(CNCCCNc2nc3ccncc3[nH]2)cc1Cl`: the growth inhibition in assay [1] is -5%; in assay [4], 98% (active). The inhibition in assay [2] is 23%; in assay [3] it was -5%. For the same compound, the result in assay [5], in assay [6], in assay [7] and in assay [8] was inactive.

Consider `CCCN(CCCCCCN(CCC)CCc1ccc(O)c(O)c1)CCc1ccc(O)cc1`, for which the growth inhibition in assay [1] is 5%; in assay [4], 90% (active). In addition, the inhibition in assay [2] was 0%; in assay [3], -1%. For the same compound, the outcome in assay [5], in assay [6], in assay [7] and in assay [8] was inactive.

As to `Cc1c(CNCCCNc2cc(=O)c3ccccc3[nH]2)sc(/C=N/O)c1Br`, the growth inhibition in assay [1] is -2%; in assay [4] it was 82% (active). The inhibition was 0% in assay [2] and 6% in assay [3]. Also, the outcome in assay [5], in assay [6], in assay [7] and in assay [8] was inactive.

With `Cc1ccc(CN2CCN(CC(O)COc3ccc4c(c3)CCC4)CC2)cc1` (stereo not drawn), the growth inhibition in assay [1] was -4%; in assay [4], 95% (active). Also, the inhibition was -15% in assay [2] and -3% in assay [3]. In addition, the outcome in assay [5], in assay [6], in assay [7] and in assay [8] was inactive.

`CCN(CC)CCCCCNc1c2ccc(Cl)cc2nc2ccc(OC)cc12`: the growth inhibition in assay [1] and in assay [4] was 99% (active) throughout. The inhibition in assay [2] was 96% (active); in assay [3], 4%. The outcome in assay [5], in assay [6], in assay [7] and in assay [8] was inactive.

Consider `O=C(Nc1ccc(Cl)c(Cl)c1)N1CCc2ccc(OCCCN3CCCCC3)cc2CC1`, for which the growth inhibition in assay [1] was -2%; in assay [4], 92% (active). Also, the inhibition in assay [2] was 27%; in assay [3], -2%. Also, the outcome in assay [5], in assay [6], in assay [7] and in assay [8] was inactive.

On to `Cc1ccc(C(=O)Nc2cccc(-c3ccc(N4CCN(C)CC4)nn3)c2)cc1[N+](=O)[O-]`, for which the growth inhibition was 40% in assay [1] and 99% (active) in assay [4]. Moreover, the inhibition in assay [2] was 32%; in assay [3], -2%. Also, the result in assay [5], in assay [6], in assay [7] and in assay [8] was inactive.

As to `COc1ccc(-c2nonc2NC(=O)c2cccc(Cl)c2)cc1OC`, the growth inhibition is 63% (active) in assay [1] and 98% (active) in assay [4]. Besides, the inhibition in assay [2] is 41%; in assay [3], 4%. The outcome in assay [5], in assay [6], in assay [7] and in assay [8] was inactive.

With `Cc1cc(N[C@@H](Cc2ccccc2)C(=O)NCCOc2ccccc2)nc(NCCc2ccccc2)n1`, the values for the growth inhibition in assay [1] and in assay [4] were 68% (active) and 101% (active), respectively. In addition, the inhibition in assay [2] was 12%; in assay [3] it was -1%. Moreover, the outcome in assay [5], in assay [6], in assay [7] and in assay [8] was inactive.

With `CCOc1ccc(OCCCON2C(N)=NC(N)=NC2(C)C)cc1`, the growth inhibition in assay [1] was 94% (active); in assay [4], 97% (active). Further, the inhibition was 63% (active) in assay [2] and -9% in assay [3]. Further, the result in assay [5], in assay [6], in assay [7] and in assay [8] was inactive.

Regarding `CCn1c(Sc2ccc(C#N)c([N+](=O)[O-])c2)nnc1-c1cccc(Cl)c1`, the growth inhibition was 88% (active) in assay [1] and 95% (active) in assay [4]. For the same compound, the inhibition was -5% in assay [2] and -2% in assay [3]. Further, the result in assay [5], in assay [6], in assay [7] and in assay [8] was inactive.

For the compound `Nc1c2ccccc2nc2ccc(Cl)cc12`, the values for the growth inhibition in assay [1] and in assay [4] were 100% (active) and 101% (active), respectively. Moreover, the inhibition in assay [2] was 55% (active); in assay [3], 6%. Further, the outcome in assay [5], in assay [6], in assay [7] and in assay [8] was inactive.

`COc1cc(OC)cc(-c2nnc(Sc3ccc(C#N)c([N+](=O)[O-])c3)n2C)c1`: the growth inhibition was 77% (active) in assay [1] and 95% (active) in assay [4]. In addition, the inhibition in assay [2] is 1%; in assay [3], 3%. Also, the outcome in assay [5], in assay [6], in assay [7] and in assay [8] was inactive.

For `CN1CCCN(Cc2cccc(-c3cccc(NC(=O)c4cccc(Cl)c4)c3)c2)CC1`, the values for the growth inhibition in assay [1] and in assay [4] were 20% and 96% (active), respectively. The values for the inhibition in assay [2] and in assay [3] were 17% and -4%, respectively. Also, the outcome in assay [5], in assay [6], in assay [7] and in assay [8] was inactive.

As for `O=C(NC1CCCCN(Cc2ccccc2O)C1)c1ccc(-c2ccccc2)cc1` (stereo not drawn), the growth inhibition in assay [1] is 61% (active); in assay [4], 97% (active). In addition, the values for the inhibition in assay [2] and in assay [3] were 21% and -3%, respectively. Further, the result in assay [5], in assay [6], in assay [7] and in assay [8] was inactive.

For the compound `O=C1NC(=O)C(c2cccc(NC(=O)c3ccncc3)c2)=C1c1ccccc1`, the growth inhibition in assay [1] is -3%; in assay [4], 101% (active). Also, the values for the inhibition in assay [2] and in assay [3] were 5% and 3%, respectively. The result in assay [5], in assay [6], in assay [7] and in assay [8] was inactive.

As for `CCn1cnc2c(N3CCCS3(=O)=O)cc(C(=O)N[C@@H](Cc3ccccc3)[C@H](O)CNC(C)(C)c3cccc(C(F)(F)F)c3)cc21`, the figures for the growth inhibition in assay [1] and in assay [4] were 97% (active) and 99% (active), respectively. Further, the inhibition in assay [2] is 9%; in assay [3], -1%. For the same compound, the result in assay [5], in assay [6], in assay [7] and in assay [8] was inactive.
